The results in this text go back to PubChem BioAssay (EPA / NIEHS).

Inconclusive results are not listed. Calls of active or inactive are those of the source. How the source made its calls, unless noted: active means hit-call score of the fitted dose curve at least 0.9, where 1 is the maximum; inactive means score below 0.9.

The target of assay [1] is Nuclear respiratory factor 1 (Homo sapiens) (UniProt Q16656). Kind of assay: ATG_NRF1_CIS: Attagene CIS-FACTORIAL HepG2 Assay for human Nuclear Respiratory Factor 1 (NRF1) Orphan Gene (AID 2282987). The note with it: HepG2 NRF1 cis-element reporter, Attagene multiplex; actives raise or lower the signal. A digest of the protocol:
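Endogenous NRF1-driven reporter transcription measured in transiently transfected human HepG2 liver cells. Readout: reporter mRNA by RT-PCR and capillary electrophoresis with fluorescence detection, 24 h post-dosing. Gain or loss of signal fitted relative to DMSO baseline.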

Assay [2] in a line: ATG_NFI_CIS: Attagene CIS-FACTORIAL HepG2 Assay for human Nuclear Factor I (NFI) (AID 2282989). The note with it: HepG2 cis-regulatory reporter, NFI response element transcription; actives raise or lower the signal. A digest of the protocol:
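Multiplexed cis-reporter system in human HepG2 cells reports native TF activity as reporter mRNA induction 24 h post-dose. Fragments labelled with 6-FAM, HpaI-digested and resolved by capillary electrophoresis; activity fitted both directions versus DMSO.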

Assay [3] has as its target Myc proto-oncogene protein (Homo sapiens) (UniProt P01106). Nature of the assay: ATG_Myc_CIS: Attagene CIS-FACTORIAL HepG2 Assay for human Myelocytomatosis (Myc) Proto-Oncogene Transcription Factor (AID 2282990). The note with it: HepG2, Attagene cis-reporter transcription factor activity; actives raise or lower the signal. A digest of the protocol:
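Read-out: fluorescent reporter mRNA fragments resolved by capillary electrophoresis after RT-PCR. Human HepG2 liver cells carried transfected cis-element reporter units and were dosed for 24 h. Gain or loss of signal fitted relative to DMSO baseline.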

The nature of assay [4]: ATG_NF_kB_CIS: Attagene CIS-FACTORIAL HepG2 Assay for human Nuclear Factor Kappa B (NF-kB) (AID 2282991). The note with it: HepG2 Attagene cis-factorial NF-kB reporter mRNA; actives raise or lower the signal. A digest of the protocol:
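Read-out: reporter transcript levels quantified by RT-PCR plus capillary electrophoresis of 6-FAM-labelled, HpaI-cut fragments. Transfected HepG2 cells, 24 h compound exposure, endogenous NF-kB-driven cis element; gain or loss scored versus DMSO.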

The nature of assay [5]: ATG_NRF2_ARE_CIS: Attagene CIS-FACTORIAL HepG2 Assay for human Nuclear Factor Erythroid 2 Related Factor 2 (NFR2) response to Antioxidant Response Elements (ARE) (AID 2282992). The note with it: HepG2 Attagene ARE/NRF2 reporter, transcription factor activity; actives raise or lower the signal. Summed up:
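Cis-factorial assay: transfected HepG2 reporter library, 24 h dosing, mRNA readout via RT-PCR/CE; DMSO-referenced bidirectional analysis.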

A short description of assay [6]: ATG_Oct_MLP_CIS: Attagene CIS-FACTORIAL HepG2 Assay for human Octamer-Binding Transcription Factor (Oct) (AID 2282993). The note with it: HepG2 Attagene cis-factorial Oct reporter, mRNA; actives raise or lower the signal. A digest of the protocol:
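After 24 h compound exposure, transfected HepG2 cells were lysed for total RNA; reporter-specific cDNA was PCR-amplified, fluorescently labelled and sized by capillary electrophoresis. Bidirectional curve fitting used DMSO as baseline.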

The target in assay [7] is Cellular tumor antigen p53 (Homo sapiens) (UniProt P04637). Kind of assay: ATG_p53_CIS: Attagene CIS-FACTORIAL HepG2 Assay for human p53 Transcription Factor (AID 2282994). The note with it: HepG2 p53 cis-element reporter, Attagene mRNA; actives raise or lower the signal. Summed up: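 Using HepG2 hepatoma cells carrying cis-acting multiplexed reporters, mRNA induction is detected after a 24 h exposure. Gain- and loss-of-signal responses are fitted relative to DMSO-treated cells.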

Assay [8] addresses human Peroxisome Proliferator-activated Receptor delta (PPARd), PPARD (gene 5467) (UniProt Q03181). Nature of the assay: ATG_PPARd_TRANS: Attagene TRANS-FACTORIAL HepG2 Assay for human Peroxisome Proliferator-activated Receptor delta (PPARd) (AID 2283002; active means hit-call score of the fitted dose curve at least 0.9, where 1 is the maximum). A digest of the protocol: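 Read-out: reporter mRNA induction, quantified by fluorescent RT-PCR products resolved by capillary electrophoresis. Human HepG2 liver cells carried transiently transfected Gal4-UAS reporter constructs with chimeric NR-Gal4 fusions. Cells were dosed for 24 h; DMSO served as baseline.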

The target of assay [9] is human Retinoic Acid Receptor beta (RARb), RARB (gene 5915) (UniProt P10826). Nature of the assay: ATG_RARb_TRANS: Attagene TRANS-FACTORIAL HepG2 Assay for human Retinoic Acid Receptor beta (AID 2283004; active means hit-call score of the fitted dose curve at least 0.9, where 1 is the maximum). Summed up: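 Transient transfection of HepG2 with multiple reporter units → chemical dosing, 24 h → total RNA isolation → RT with oligo(dT) → reporter-specific PCR, 6-FAM primer extension, HpaI digest → capillary electrophoresis. Positive direction vs DMSO control.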

Assay [10] addresses Peroxisome proliferator-activated receptor gamma (Homo sapiens) (UniProt P37231). Nature of the assay: ATG_PPARg_TRANS: Attagene TRANS-FACTORIAL HepG2 Assay for human Peroxisome Proliferator-activated Receptor-gamma (PPARg) (AID 2283007; active means hit-call score of the fitted dose curve at least 0.9, where 1 is the maximum). A digest of the protocol: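 Read-out: reporter mRNA induction, detected by fluorescence after RT-PCR and capillary electrophoresis. Transiently transfected human HepG2 liver cells carrying a chimeric NR-Gal4 construct were dosed for 24 h; activity was fitted upward relative to DMSO.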

In assay [11] the target is Nuclear receptor subfamily 1 group I member 2 (Homo sapiens) (UniProt O75469). Kind of assay: ATG_PXR_TRANS: Attagene TRANS-FACTORIAL HepG2 Assay for human Pregnane X Receptor (PXR) (AID 2283008; active means hit-call score of the fitted dose curve at least 0.9, where 1 is the maximum). A digest of the protocol: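 Fluorescence intensity of FAM-labelled, HpaI-digested reporter amplicons, separated by capillary electrophoresis, quantifies induction. HepG2 cells with PXR-Gal4 trans-reporter system were exposed 24 h; DMSO defines baseline.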

For assay [12], the target named is human Retinoic Acid Receptor gamma (RARg), RARG (gene 5916) (UniProt P13631). Nature of the assay: ATG_RARg_TRANS: Attagene TRANS-FACTORIAL HepG2 Assay for human Retinoic Acid Receptor gamma (RARg) (AID 2283009; active means hit-call score of the fitted dose curve at least 0.9, where 1 is the maximum). A digest of the protocol: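 HepG2 cells transiently transfected with multiplexed reporter units expressing chimeric RARg-GAL4 and GAL4-UAS-driven reporters; 24 h compound exposure. Reporter mRNA quantified by RT-PCR with fluorescent labelling and capillary electrophoresis; gain-of-signal fitted relative to DMSO baseline.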

Assay [13] addresses human Peroxisome Proliferator-activated Receptor alpha (PPARa), PPARA (gene 5465) (UniProt Q07869). Kind of assay: ATG_PPARa_TRANS: Attagene TRANS-FACTORIAL HepG2 Assay for human Peroxisome Proliferator-activated Receptor alpha (PPARa) (AID 2283001; active means hit-call score of the fitted dose curve at least 0.9, where 1 is the maximum). A digest of the protocol: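 Measures transcriptional activity of an exogenous chimeric PPARa-Gal4 protein in transiently transfected HepG2 cells after 24 h dosing. Reporter mRNA quantified via RT-PCR and capillary electrophoresis; DMSO served as negative control.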

Assay [14] in a line: BSK_3C_TissueFactor: BioMAP Diversity Plus: 3C Assay for Tissue Factor Biomarker Activity (AID 2282997). The note with it: BioMAP 3C HUVEC, tissue factor biomarker readout; actives raise or lower the signal. A digest of the protocol:
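ELISA read-out of Tissue Factor levels on human umbilical vein endothelium collected 24 h after chemical dosing. Gain or loss of signal was fitted relative to DMSO.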

Assay [15] in a line: BSK_3C_VCAM1: BioMAP Diversity Plus: 3C Assay for Vascular cell adhesion molecule 1 (VCAM1) Biomarker Activity (AID 2282999). The note with it: BioMAP 3C HUVEC, VCAM1 ELISA, cytokine-stimulated; actives raise or lower the signal. A digest of the protocol:
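Human umbilical vein endothelial cells (3C system), biomarker read by ELISA 24 h after dosing; bidirectional fit against DMSO baseline. Cytotoxicity tracked by SRB total-protein staining in parallel cultures at biomarker time.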

A short description of assay [16]: BSK_4H_Eotaxin3: BioMAP Diversity Plus: 4H Assay for Eotaxin 3 Biomarker Activity (AID 2283000).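 Further: CCL26 protein level quantified by ELISA in parallel with SRB cytotoxicity check.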 The note with it: primary human endothelial cells (HUVEC); actives raise or lower the signal. A digest of the protocol: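 Chemicals were added to human umbilical vein endothelium cultures, and Eotaxin-3 was quantified by ELISA at 24 h. Values were derived by bidirectional fitting with DMSO serving as negative control and activity baseline.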

Read-out in assay [17]: Intercellular Adhesion Molecule 1 (ICAM1), ICAM1 (gene 3383)
Nature of the assay: BSK_3C_ICAM1: BioMAP Diversity Plus: 3C Assay for Intercellular Adhesion Molecule 1 (ICAM1) Biomarker Activity (AID 2283003). The note with it: primary human endothelial cells (HUVEC); actives raise or lower the signal. Summed up:
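Primary human umbilical vein endothelial cells in the BioMAP 3C system were exposed to chemicals for 24 h, then ICAM-1 was quantified by ELISA. Activity was fitted bidirectionally against the DMSO negative control baseline.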

Assay [18] can be described thus: BSK_3C_Proliferation: Cell Proliferation Assessment in the BioMAP Diversity Plus: 3C Assay (AID 2283006). The note with it: primary human endothelial cells (HUVEC). A digest of the protocol:
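Human umbilical vein endothelial cells were grown sub-confluent and exposed to chemical for 48 h, then fixed with 10% TCA and stained with 0.1% sulforhodamine B; absorbance at 560 nm gave relative cell number, fitted bidirectionally against DMSO baseline.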

In assay [19] the target is Retinoic acid receptor alpha (Homo sapiens) (UniProt P10276). Kind of assay: ATG_RARa_TRANS: Attagene TRANS-FACTORIAL HepG2 Assay for human Retinoic Acid Receptor alpha (RARa) (AID 2283005; active means hit-call score of the fitted dose curve at least 0.9, where 1 is the maximum). A digest of the protocol: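 HepG2 transiently transfected with multiplex GAL4-UAS reporter units including a human RARa–GAL4 chimera; 24 h compound exposure. Reporter mRNA quantified by RT-PCR, 6-FAM labeling and capillary electrophoresis; gain of signal versus DMSO.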
Chain of Retinoic acid receptor alpha (Homo sapiens) (P10276 whole entry, looked up, the tested form may be a part): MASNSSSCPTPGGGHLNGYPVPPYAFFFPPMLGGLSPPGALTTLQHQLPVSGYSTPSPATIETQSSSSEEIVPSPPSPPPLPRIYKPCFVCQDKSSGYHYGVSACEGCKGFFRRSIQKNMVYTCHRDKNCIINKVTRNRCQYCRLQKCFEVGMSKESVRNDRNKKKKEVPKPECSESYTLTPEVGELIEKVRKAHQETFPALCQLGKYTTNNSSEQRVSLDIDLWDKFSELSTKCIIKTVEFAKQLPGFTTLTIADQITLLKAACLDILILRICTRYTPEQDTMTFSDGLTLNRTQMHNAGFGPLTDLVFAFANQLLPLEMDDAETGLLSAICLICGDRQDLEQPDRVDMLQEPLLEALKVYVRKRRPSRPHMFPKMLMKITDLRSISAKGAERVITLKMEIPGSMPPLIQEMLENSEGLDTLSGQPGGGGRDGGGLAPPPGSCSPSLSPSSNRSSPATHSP

Chain of Myc proto-oncogene protein (Homo sapiens) (P01106 whole entry, looked up, the tested form may be a part): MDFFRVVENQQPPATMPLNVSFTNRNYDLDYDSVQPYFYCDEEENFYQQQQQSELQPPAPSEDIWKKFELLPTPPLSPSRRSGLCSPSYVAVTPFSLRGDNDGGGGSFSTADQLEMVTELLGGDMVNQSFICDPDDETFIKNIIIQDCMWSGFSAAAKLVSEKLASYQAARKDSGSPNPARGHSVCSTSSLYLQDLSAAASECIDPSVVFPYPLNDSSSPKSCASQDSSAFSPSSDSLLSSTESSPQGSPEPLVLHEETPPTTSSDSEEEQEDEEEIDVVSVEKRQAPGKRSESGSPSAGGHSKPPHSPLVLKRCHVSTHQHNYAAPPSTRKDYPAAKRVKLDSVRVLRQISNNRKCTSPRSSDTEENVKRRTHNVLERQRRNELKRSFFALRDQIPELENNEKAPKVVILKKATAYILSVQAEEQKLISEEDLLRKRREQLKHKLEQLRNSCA
Chain of Peroxisome proliferator-activated receptor gamma (Homo sapiens) (P37231 whole entry, looked up, the tested form may be a part): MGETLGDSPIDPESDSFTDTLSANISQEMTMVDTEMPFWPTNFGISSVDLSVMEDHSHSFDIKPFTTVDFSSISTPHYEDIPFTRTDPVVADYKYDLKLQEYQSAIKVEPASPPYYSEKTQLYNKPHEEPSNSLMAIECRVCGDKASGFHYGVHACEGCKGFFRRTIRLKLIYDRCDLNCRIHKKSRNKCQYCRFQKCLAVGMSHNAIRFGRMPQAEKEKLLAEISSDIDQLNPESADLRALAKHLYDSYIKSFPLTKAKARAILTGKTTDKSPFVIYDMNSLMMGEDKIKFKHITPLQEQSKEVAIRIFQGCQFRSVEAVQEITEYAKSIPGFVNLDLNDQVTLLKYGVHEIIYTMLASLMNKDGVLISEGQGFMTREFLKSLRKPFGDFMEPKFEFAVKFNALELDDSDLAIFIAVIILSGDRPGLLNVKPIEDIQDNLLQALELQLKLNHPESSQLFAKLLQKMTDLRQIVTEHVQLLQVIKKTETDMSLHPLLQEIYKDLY
Chain of human Peroxisome Proliferator-activated Receptor delta (PPARd), PPARD (gene 5467) (Q03181 whole entry, looked up, the tested form may be a part): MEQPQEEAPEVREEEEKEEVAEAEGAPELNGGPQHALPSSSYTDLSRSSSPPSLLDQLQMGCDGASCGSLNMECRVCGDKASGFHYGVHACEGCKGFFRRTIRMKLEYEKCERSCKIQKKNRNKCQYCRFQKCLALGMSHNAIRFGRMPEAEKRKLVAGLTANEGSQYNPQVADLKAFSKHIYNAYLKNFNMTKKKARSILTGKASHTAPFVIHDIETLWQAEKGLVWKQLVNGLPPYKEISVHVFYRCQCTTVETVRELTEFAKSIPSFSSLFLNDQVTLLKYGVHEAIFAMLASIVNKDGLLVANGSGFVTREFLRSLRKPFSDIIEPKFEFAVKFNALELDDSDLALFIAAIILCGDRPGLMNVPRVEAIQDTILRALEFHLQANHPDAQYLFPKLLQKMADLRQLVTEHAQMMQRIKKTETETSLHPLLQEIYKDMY
Chain of human Retinoic Acid Receptor gamma (RARg), RARG (gene 5916) (P13631 whole entry, looked up, the tested form may be a part): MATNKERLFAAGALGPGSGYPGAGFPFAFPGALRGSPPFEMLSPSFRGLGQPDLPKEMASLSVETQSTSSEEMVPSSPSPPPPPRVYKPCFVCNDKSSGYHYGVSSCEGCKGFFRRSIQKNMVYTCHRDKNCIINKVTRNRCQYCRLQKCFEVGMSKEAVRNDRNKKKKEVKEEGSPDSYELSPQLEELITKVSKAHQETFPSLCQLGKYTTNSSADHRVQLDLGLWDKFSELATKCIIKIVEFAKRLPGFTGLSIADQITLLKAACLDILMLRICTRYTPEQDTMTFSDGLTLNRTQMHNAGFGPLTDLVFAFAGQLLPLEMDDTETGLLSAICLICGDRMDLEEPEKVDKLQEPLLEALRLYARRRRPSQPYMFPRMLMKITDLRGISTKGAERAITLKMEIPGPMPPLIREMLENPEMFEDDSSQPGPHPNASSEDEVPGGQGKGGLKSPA
Chain of Nuclear receptor subfamily 1 group I member 2 (Homo sapiens) (O75469 whole entry, looked up, the tested form may be a part): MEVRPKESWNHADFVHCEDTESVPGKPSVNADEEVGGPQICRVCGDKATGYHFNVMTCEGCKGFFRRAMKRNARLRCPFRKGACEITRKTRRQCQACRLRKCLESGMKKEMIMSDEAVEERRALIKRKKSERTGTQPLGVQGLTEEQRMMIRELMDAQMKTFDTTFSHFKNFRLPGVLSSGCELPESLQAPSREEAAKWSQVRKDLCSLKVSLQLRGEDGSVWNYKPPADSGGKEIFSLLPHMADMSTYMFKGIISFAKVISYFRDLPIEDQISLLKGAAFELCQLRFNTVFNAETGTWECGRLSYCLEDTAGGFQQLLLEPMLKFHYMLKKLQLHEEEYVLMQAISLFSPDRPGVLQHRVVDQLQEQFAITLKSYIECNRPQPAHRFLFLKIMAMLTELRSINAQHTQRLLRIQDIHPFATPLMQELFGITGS
Chain of Cellular tumor antigen p53 (Homo sapiens) (P04637 whole entry, looked up): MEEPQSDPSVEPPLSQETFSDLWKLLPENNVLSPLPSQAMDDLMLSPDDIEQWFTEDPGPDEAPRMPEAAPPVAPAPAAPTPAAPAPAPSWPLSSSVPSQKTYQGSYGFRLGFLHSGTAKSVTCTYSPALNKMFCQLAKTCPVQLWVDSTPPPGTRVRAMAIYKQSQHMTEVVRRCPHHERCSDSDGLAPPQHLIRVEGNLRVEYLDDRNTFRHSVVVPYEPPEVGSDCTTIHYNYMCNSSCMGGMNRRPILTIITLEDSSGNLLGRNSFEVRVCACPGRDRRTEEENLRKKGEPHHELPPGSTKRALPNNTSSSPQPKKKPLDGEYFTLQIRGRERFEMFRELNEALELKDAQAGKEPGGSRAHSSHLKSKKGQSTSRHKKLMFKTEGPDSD
Chain of human Peroxisome Proliferator-activated Receptor alpha (PPARa), PPARA (gene 5465) (Q07869 whole entry, looked up, the tested form may be a part): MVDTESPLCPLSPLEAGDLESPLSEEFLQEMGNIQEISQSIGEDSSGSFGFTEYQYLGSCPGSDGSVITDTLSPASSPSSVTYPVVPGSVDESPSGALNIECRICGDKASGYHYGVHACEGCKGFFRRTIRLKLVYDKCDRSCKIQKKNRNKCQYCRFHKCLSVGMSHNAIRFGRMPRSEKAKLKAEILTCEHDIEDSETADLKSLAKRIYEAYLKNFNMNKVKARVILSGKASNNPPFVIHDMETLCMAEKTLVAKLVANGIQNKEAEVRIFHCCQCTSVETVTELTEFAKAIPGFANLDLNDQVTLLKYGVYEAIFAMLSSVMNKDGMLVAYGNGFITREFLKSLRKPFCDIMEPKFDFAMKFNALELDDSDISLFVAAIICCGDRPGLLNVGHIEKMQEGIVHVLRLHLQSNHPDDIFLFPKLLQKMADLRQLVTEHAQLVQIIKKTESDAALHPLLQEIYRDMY
Chain of human Retinoic Acid Receptor beta (RARb), RARB (gene 5915) (P10826 whole entry, looked up): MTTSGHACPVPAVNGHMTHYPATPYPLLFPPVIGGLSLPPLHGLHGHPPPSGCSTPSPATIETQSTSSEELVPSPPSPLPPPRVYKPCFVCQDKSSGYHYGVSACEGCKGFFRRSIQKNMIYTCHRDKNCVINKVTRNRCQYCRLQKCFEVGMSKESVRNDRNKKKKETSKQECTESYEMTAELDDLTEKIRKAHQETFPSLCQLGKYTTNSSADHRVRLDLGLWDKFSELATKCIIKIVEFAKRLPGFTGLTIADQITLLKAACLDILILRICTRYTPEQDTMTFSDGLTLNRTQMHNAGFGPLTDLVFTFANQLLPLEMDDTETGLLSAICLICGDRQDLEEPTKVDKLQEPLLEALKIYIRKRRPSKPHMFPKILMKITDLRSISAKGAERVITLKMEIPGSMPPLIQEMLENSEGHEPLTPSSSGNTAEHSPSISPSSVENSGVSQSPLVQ
Chain of Nuclear respiratory factor 1 (Homo sapiens) (Q16656 whole entry, looked up): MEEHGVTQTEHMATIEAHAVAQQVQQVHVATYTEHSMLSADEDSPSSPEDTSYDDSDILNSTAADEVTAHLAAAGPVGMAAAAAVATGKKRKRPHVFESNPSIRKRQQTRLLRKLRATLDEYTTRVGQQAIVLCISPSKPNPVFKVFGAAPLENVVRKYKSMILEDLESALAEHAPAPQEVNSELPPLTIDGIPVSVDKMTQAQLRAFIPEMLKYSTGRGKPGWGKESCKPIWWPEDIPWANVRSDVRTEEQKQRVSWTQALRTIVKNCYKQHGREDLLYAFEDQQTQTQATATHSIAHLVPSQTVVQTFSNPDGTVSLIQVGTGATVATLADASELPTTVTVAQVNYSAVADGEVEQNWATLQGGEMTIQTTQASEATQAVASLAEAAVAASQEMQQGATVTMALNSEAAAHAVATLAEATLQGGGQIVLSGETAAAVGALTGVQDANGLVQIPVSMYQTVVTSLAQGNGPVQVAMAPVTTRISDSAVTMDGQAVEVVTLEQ

Take `COCCOCCC[Si](C)(O[Si](C)(C)C)O[Si](C)(C)C`: the result in assay [1], in assay [2], in assay [3], in assay [4], in assay [7] and in assay [8] was inactive. Also, the compound was called inactive in assay [9], in assay [10] and in assay [12]. Moreover, the AC50 was 1640 nM (active) in assay [5], 3740 nM (active) in assay [6] and 1470 nM (active) in assay [11].
Take `CSc1ccc(Cl)cc1`: the compound was called inactive in assay [1], in assay [2], in assay [3], in assay [4], in assay [5] and in assay [6]. The call in assay [7], in [13], in assay [8] and in [11] was inactive.
Consider `CCCCCCCCCCCCCCCCC`, for which the call in assay [1], in assay [2], in assay [3], in [4], in assay [5] and in assay [6] was inactive. In addition, the result in assay [7] and in assay [8] was inactive.
For `COCCC(=O)OC`, the compound was called inactive in [1], in [2], in assay [3], in [4], in assay [5] and in assay [6]. Also, the result in [7], in assay [13], in assay [8], in [10] and in assay [11] was inactive.
For the compound `CO[Si](C)(CCC(F)(F)C(F)(F)C(F)(F)C(F)(F)C(F)(F)C(F)(F)F)OC`, the call in assay [1], in [2], in assay [3], in assay [4], in assay [5] and in assay [6] was inactive. Besides, the compound was classed as inactive in [7], in [14], in [15], in [16], in assay [8] and in [17]. Also, the outcome in [18], in assay [10], in assay [11] and in assay [12] was inactive.
In the case of `Cc1cc(=O)[nH]c(C(C)C)n1`, the compound was classed as inactive in assay [1], in assay [2], in [3], in assay [4], in [5] and in assay [6]. In addition, the call in assay [7], in assay [13], in assay [8], in assay [11] and in assay [12] was inactive.
Consider `C=C(C)CCCC`, for which the compound was called inactive in assay [1], in assay [2], in assay [3], in assay [4], in assay [5] and in [6]. The result in [7], in assay [8], in [9], in assay [19], in [11] and in assay [12] was inactive.
Turning to `CC1=CCC(=O)O1`, the compound was called inactive in [1], in assay [2], in assay [3], in [4], in assay [5] and in assay [6]. The compound was called inactive in assay [7], in assay [8], in assay [9], in assay [19] and in [10].
For the compound `CC1CCCCC1`, the call in assay [1], in [2], in assay [3], in assay [4], in assay [5] and in assay [6] was inactive. Besides, the call in assay [7], in assay [13], in [19], in assay [10], in assay [11] and in assay [12] was inactive.
For the compound `CSc1ccc(O)cc1C`, the result in assay [1], in assay [2], in [3], in assay [4], in assay [5] and in assay [6] was inactive. Also, the compound was called inactive in assay [7], in [13], in assay [8], in assay [9], in assay [10] and in assay [11]. Besides, in [12], the compound was classed as inactive.
